Screening results deposited in PubChem BioAssay by several laboratories.
Only some compounds are listed: those with a hit (about 5.2% of all), similar ones and a draw of the others.
CendR NRP1 mod = alters CendR peptide binding to human NRP-1. O14786. FAM-RPARPAR peptide binding to NRP-1, fluorescence polarization. inhibition, % at 25 µM. 360,000 compounds, 0.85% hits;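 active = inhibition or corrected inhibition above about 18%, plus a signal ratio from 0.5 to 1.5, limit read from the data, passing the limit was not always enough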
Target sequence (O14786 whole entry, looked up): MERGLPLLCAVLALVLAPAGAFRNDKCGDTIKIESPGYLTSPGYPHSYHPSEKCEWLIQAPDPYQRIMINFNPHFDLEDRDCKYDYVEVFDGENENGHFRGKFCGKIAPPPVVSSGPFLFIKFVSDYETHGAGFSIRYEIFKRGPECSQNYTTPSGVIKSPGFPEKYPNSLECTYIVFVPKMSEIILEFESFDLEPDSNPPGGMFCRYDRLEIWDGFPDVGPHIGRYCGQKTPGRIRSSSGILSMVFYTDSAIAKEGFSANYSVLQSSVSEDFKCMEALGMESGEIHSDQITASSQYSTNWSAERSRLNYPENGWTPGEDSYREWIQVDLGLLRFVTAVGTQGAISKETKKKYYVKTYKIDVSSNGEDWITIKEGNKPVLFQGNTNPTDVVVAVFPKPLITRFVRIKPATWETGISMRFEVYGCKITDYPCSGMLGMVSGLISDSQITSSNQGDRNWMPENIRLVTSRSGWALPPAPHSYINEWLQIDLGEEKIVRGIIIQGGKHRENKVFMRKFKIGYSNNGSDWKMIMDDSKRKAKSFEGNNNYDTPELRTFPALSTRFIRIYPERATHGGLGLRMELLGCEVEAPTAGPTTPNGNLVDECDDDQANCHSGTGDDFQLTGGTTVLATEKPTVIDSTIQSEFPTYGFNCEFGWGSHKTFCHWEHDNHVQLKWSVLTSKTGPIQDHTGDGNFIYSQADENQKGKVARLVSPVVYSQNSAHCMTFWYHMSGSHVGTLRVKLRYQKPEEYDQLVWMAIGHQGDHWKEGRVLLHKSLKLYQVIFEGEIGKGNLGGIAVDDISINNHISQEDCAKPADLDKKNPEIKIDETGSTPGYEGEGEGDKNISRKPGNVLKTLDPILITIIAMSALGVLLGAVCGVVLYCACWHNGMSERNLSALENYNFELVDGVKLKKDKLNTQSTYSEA
ALR H2O2 inh = inhibitors of human sulfhydryl oxidase ALR. P55789. purified ALR, DTT oxidation, H2O2 HRP-luminol luminescence. inhibition, % (concentration not given with the values). 290,000 compounds, 3.8% hits. AID 485317;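 active = mean replicate inhibition above about 79%, with every replicate also reaching it, limit read from the data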
CR mimetic SO = lowers age-related superoxide in aged yeast cells | superoxide response (% of plate mean), % at 10 µM | 330,000 compounds, 0.18% hits | S. cerevisiae aged cells, superoxide DHE fluorescence; active compounds read low;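 active = superoxide response under a set limit, about three screen SD below normal, cut at about 65% in these data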;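 also: yeast aged for seven days with compound at 30 °C before DHE staining; 100% = average MFI of all compound-treated wells on the plate with controls excluded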
M18AAP inhibitor = PfM18AAP enzyme inhibition. recombinant PfM18AAP, H-Glu-NHMec fluorogenic cleavage. inhibition, % at 7.35 µM. 290,000 compounds, 1.2% hits;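 active = inhibition above the campaign mean inhibition over all tested compounds plus 3 SD, cut at about 28% in these data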;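 also: 0% = plate median of test compound wells and 100% = 2 mM ZnCl2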
A3A deaminase = inhibitors of human APOBEC3A DNA deaminase | recombinant A3A, FAM/TAMRA ssDNA deamination fluorescence | 330,000 compounds, 0.41% hits | inhibition, % at 20 µM | P31941;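 active = at least 40% inhibition at 20 µM here, with at most 30% in a related deaminase screen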;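 also: plate controls were A3A with DMSO for no effect and wells lacking A3A enzyme for full effect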
APOBEC3G inh = APOBEC3G (human) deaminase inhibition; Q9HC16; recombinant A3G, ssDNA deamination FAM/TAMRA fluorescence; inhibition, % at 20 µM; 330,000 compounds, 0.28% hits;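 active = inhibition of at least 40% at 20 µM, with no more than 30% in the related APOBEC3A deaminase screen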;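 also: plate controls were DMSO wells with A3G for no effect and wells lacking A3G enzyme for full effect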
* marks the source's active call; other numbers are inactive results; / = no result given.

SMILES | CendR NRP1 mod | ALR H2O2 inh | CR mimetic SO | M18AAP inhibitor | A3A deaminase | APOBEC3G inh
CCCCCCCN1CCC(=O)N([C@H](CO)Cc2ccccc2)CC1 | 11 | / | 94 | 3 | 4 | 1
N#CC1=C(N)Oc2cc(N)ccc2C1C1CC=CCC1 (stereo not drawn) | 4 | 93* | 90 | -3 | 0 | 1
Clc1ccc2c(NCc3ccccn3)ccnc2c1 | 2 | -5 | 112 | 1 | 2 | 1
CC1=CC(=O)Nc2ccccc2S1 | -41 | / | / | / | / | /
CC1(C)Cc2c(sc3ncnc(N)c23)CO1 | -6 | -7 | 92 | 14 | 2 | 2
CCOC(=O)c1cc(C(C)C)sc1NC(=O)COC(=O)CCS(=O)(=O)c1ccccc1 | -3 | -1 | 123 | 0 | / | /
O=C(COC(=O)C1CC(=O)N(C2CCCCC2)C1)c1ccc(F)cc1 (stereo not drawn) | -12 | / | 98 | 3 | 2 | -2
O=C1NC(=S)SC1=Cc1ccc(Cl)cc1 | -49 | / | / | / | / | /
NC(=O)c1ccsc1NC(=O)COC(=O)CCCOc1ccccc1 | 4 | / | / | / | -2 | -2
CN(C)C(=O)CSc1nc(-c2cccs2)c(-c2cccs2)[nH]1 | -3 | 99* | 104 | 5 | -2 | -7
O=C(O)c1cc(O)ccc1O | 9 | / | / | / | / | /
COc1ccc(NC(=S)Nc2ccccc2)c(OC)c1 | 8 | -11 | 104 | -6 | -5 | -5
O=C(CCN1C(=O)C2C3C=CC(C3)C2C1=O)N1CCN(c2ccc(F)cc2)CC1 (stereo not drawn) | -8 | 97* | 107 | 6 | -3 | -4
O=C(CCNS(=O)(=O)c1cccc2nonc12)Nc1ccc(Cl)cc1 | -6 | / | 106 | -1 | -3 | -9
CCn1c(-c2cc(Br)cc(OC)c2O)nc2cc(S(=O)(=O)N(C)C)ccc21 | -2 | 91* | 98 | -7 | -2 | -9
CCN(CC)S(=O)(=O)c1cccc(NC(=O)COC(=O)CNC(=O)c2cccc(F)c2)c1 | -24 | 4 | 106 | 1 | 5 | -4
CCOC(=O)C1CCCN(c2c(NCCCN(C)Cc3ccccc3)c(=O)c2=O)C1 (stereo not drawn) | 0 | -2 | 106 | 3 | 2 | 0
O=c1c2cc(O)c(O)cc2oc2cc(O)c(C3OC(CO)C(O)C(O)C3O)c(O)c12 (stereo not drawn) | -94 | 99* | 85 | / | -3 | -5
CC(=O)N1CCN=C1SCc1ccc(Br)cc1 | 8 | 96* | 93 | 2 | 3 | 1
CN(c1ccccc1)c1nc2ccsc2c(=O)s1 | -14 | 1 | 96 | 4 | -1 | -10
C/C(=N\Nc1ccc(S(=O)(=O)N2CCCCC2)cn1)c1ccc(O)cc1 | 2 | 91* | 82 | / | -2 | -1
CCOc1cc(/C=N/NC(=O)C(C)Sc2ccccc2)ccc1O (stereo not drawn) | 4 | 99* | 124 | 5 | -3 | -11
O=[N+]([O-])c1cccc(-c2ccc(/C=N/n3c(-c4ccccc4)n[nH]c3=S)o2)c1 | 6 | -5 | 105 | 4 | / | /
O=C(NCCCN1CCOCC1)c1ccccc1N1C(=O)[C@@H]2Cc3c([nH]c4ccccc34)C(c3ccc(F)cc3)N2C1=O (stereo partly drawn) | -2 | 22 | 95 | 6 | -7 | 2
CCC1CCCCN1C(=S)Nc1ccc(OC(F)F)cc1 (stereo not drawn) | 27* | 8 | 84 | 1 | 0 | -13
SMILES | CendR NRP1 mod | ALR H2O2 inh | CR mimetic SO | M18AAP inhibitor | A3A deaminase | APOBEC3G inh
CC(=O)c1c(C(C)=O)c(C)n(-c2cccc([N+](=O)[O-])c2)c1C | 4 | / | 113 | 0 | 0 | 1
FC(F)(F)c1ccccc1Cc1c(-c2ccccc2)nc2ccc(Cl)cn12 | -4 | / | / | / | / | /
O=C(CSc1nc2ccccc2c(=O)n1Cc1ccccc1)Nc1ccc(Br)cc1C(=O)O | 5 | 97* | 114 | -2 | -1 | -4
COc1cccc(-c2cc(C(F)(F)F)n3nc(N)nc3n2)c1 | -8 | 95* | 104 | 3 | 3 | -6
Cc1cc(C(=O)OCC(=O)Nc2cccc(S(=O)(=O)N(C)C)c2)c(C)o1 | 24* | -23 | 93 | 1 | 0 | -6
O=C(NCc1ccccc1)C1=C[C@H](c2ccc(Br)cc2)C[C@H](OCCCCO)O1 | 6 | 1 | 103 | / | -3 | -4
NC1=C(Cl)C(=O)c2ccccc2C1=O | 27* | / | / | / | / | /
CCCn1nc(NS(=O)(=O)c2cccc3nonc23)c2cc3ccccc3nc21 | 2 | 99* | 110 | 0 | -8 | -6
O=C(NNC(=S)NCc1ccccc1)c1cccc([N+](=O)[O-])c1 | -5 | 14 | 111 | -1 | -2 | 2
O=C(c1cccc(Cl)c1)N1CCN(c2ncccn2)CC1 | -5 | -2 | 117 | -5 | 0 | -4
Cc1cccnc1NC(=O)CCc1nnc2ccc(N3CCC4(CC3)OCCO4)nn12 | 10 | -2 | 89 | -8 | 2 | 5
CCOC(=O)Cn1nnnc1C(C(C)C)N(Cc1cccs1)Cc1cc2cc(C)ccc2[nH]c1=O (stereo not drawn) | -16 | -31 | 99 | 31* | 4 | 1
COC(=O)c1cc(OC)c(OC)cc1NC(=O)c1cccc(OC)c1OC | 9 | 5 | 97 | -7 | -1 | -2
COc1ccccc1N1CCN(S(=O)(=O)c2ccccc2)CC1 | -3 | 98* | 114 | -10 | 0 | -6
CCOC(=O)CNC(=O)CSc1ncnc2c1nnn2-c1ccc(F)cc1 | 10 | -2 | 101 | 4 | -2 | -2
O=C(N/N=C/C=C/c1ccccc1)c1ccccn1 | 8 | -7 | 99 | 4 | 1 | -2
CCNC(=S)Nc1ccc(N(c2ccccc2)C(C)C)cc1 | -3 | 32 | 86 | 26 | 1 | -5
C[C@@H]1CN(S(=O)(=O)c2c(F)cccc2F)CCN1S(=O)(=O)c1ccc2c(c1)OCCO2 | 2 | 9 | 119 | / | 5 | -3
CC1Cc2ccccc2N1Cc1cccc(S(=O)(=O)N(C)C)c1 (stereo not drawn) | -4 | 99* | 80 | 14 | -6 | -9
Cc1cc(/C=C2\C(=N)N3N=C(CC(=O)N4CCOCC4)SC3=NC2=O)c(C)n1Cc1ccccc1 | -6 | 20 | 98 | 0 | -1 | -5
COc1ccccc1C#Cc1ccc2c(=O)c3ccccc3n(C)c2c1 | 8 | -26 | 109 | 30* | 1 | -8
Cn1c(=O)c(C(=O)NCc2ccc(Cl)cc2)c(O)c2ccccc21 | 11 | 0 | 101 | -5 | 1 | -1
CC(=O)N1CCN=C1SCc1c(F)cccc1Cl | -1 | 98* | 100 | -6 | 2 | 0
